High-throughput results as filed in PubChem.
PK Bst: alters activity of Bacillus stearothermophilus pyruvate kinase; purified pyruvate kinase, luminescence ATP production; ribose 5-phosphate activator present at AC10; Potency, µM; actives 1.2% (n = 51,000); in the data active means potency below about 11 µM; inconclusive means mostly about 12 µM to 25 µM;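 the screen sought inhibitors and activators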;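 further: scaled between full activation by ribose 5 phosphate and full inhibition by luteolin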
TSHR ag: agonists of human thyroid stimulating hormone receptor; P16473; HEK293-CNG-TSHR cells (CNG channel as cAMP sensor), membrane potential dye, cAMP; Potency, µM (series often up to 57.1 µM), for inactives: top-dose activation, most hits filed as activators; actives 0.48% (n = 73,000); active means well fitted activation curve with a large enough effect in the main read-out, with a control signal flat, not every such curve was filed as active; inconclusive means small, poorly fitted or top-dose-only effect, or a change in a side signal; inactive means no such curve, though single readings can be large or run the other way; % of control where 0% means no effect;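 further: the control signal comes from parental cells without the receptor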
Target sequence (P16473 whole entry, looked up): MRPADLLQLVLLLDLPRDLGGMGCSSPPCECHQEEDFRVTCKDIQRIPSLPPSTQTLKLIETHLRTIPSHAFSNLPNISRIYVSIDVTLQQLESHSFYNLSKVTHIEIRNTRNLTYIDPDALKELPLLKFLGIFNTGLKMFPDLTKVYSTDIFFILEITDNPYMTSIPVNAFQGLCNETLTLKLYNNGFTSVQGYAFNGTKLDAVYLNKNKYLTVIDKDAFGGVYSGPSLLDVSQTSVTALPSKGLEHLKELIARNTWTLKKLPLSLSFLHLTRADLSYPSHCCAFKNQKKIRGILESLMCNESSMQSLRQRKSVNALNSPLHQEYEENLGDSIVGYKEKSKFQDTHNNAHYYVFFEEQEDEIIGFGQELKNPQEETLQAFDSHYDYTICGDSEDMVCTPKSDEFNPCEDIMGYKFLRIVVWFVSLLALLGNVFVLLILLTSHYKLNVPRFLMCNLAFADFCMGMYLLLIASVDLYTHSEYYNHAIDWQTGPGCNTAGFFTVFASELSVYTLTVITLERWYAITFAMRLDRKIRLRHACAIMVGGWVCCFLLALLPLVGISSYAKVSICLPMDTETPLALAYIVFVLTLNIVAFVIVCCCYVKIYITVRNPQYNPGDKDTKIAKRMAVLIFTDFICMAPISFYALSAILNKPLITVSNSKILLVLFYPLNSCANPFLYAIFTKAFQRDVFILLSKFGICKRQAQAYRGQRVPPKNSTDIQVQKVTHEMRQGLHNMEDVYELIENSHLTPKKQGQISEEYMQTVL
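HEK 293 cells stably expressing TSHR and a modified CNG channel, with CNG-only parental cells as counterscreen, were preloaded 60 min at room temperature with membrane potential dye containing 100 uM RO 20-1724. Compound exposure was 30 min, and depolarization was read as fluorescence at 590 nm.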
Luciferase inh: inhibitors of firefly luciferase; AID 411; actives 2.2% (n = 72,000); Potency, µM (top dose mostly 57.1 µM), for the others: at the highest dose activity change, negative = inhibition, actives largely listed as inhibitors; P08659; purified firefly luciferase, luminescence, 8 min; further: on the % scale 0 is the no-effect control and ±100 the full control effect; nearly all actives have a fitted effect of over 40% in size
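Inhibition of light generation by firefly luciferase from ATP and luciferin was profiled with concentration-response curves per sample, ATP held at 10 uM within the enzyme's linear range. Plates were read by luminescence after an 8-minute ambient incubation.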
HEK293 cAMP cs: counter-screen for TSHR agonists: cAMP increase in parental HEK293; parental HEK293 CNG cAMP sensor, membrane potential fluorescence; Potency, µM (titrated, usually from 57.1 µM), without a hit: at the highest dose activation, most hits filed as activators; actives 2.5% (n = 73,000); AID 938; further: % of control where 0% means no effect; nearly all actives have a fitted effect of over 55% in size
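Parental HEK 293 cells stably expressing a cAMP-gated CNG channel were loaded with membrane potential dye containing 100 uM RO 20-1724 for 60 min. Compound added for 30 min; depolarization read as fluorescence intensity at 590 nm.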
15-hLO inh: 15-hLO (ALOX15) enzyme inhibition. P16050. purified 15hLO-1, xylenol orange hydroperoxide absorbance. Potency, µM (highest dose often 57.1 µM), without a hit: at the highest dose activity change, negative = inhibition, usual class: inhibitors. actives 1.4% (n = 74,000). AID 887; further: on the % scale 0 is the no-effect control and ±100 the full control effect; nearly all actives have a fitted effect of over 55% in size
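Readout: Fe(III)-xylenol orange absorbance, 573-to-405 nm ratio as reaction progress. Enzyme 40 nM purified human 15hLO-1, substrate 50 uM arachidonic acid, 6 min RT after 15 min compound preincubation; Hepes pH 7.5 buffer with Triton X-100.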
Tau filament bind: binds recombinant human tau filaments; AID 596; actives 2% (n = 71,000); Potency, µM (doses to about 57.1 µM), for the others: top-dose activity change, negative = inhibition; recombinant tau filaments, thioflavin S fluorescence, 15 h; filaments grown with octadecylsulfate alongside compound;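 further: on the % scale 0 is the no-effect control and ±100 the full control effect; actives lower thioflavin S fluorescence by blocking filaments or displacing dye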
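ThS-based fibril read: tau 1 uM final, inducer ODS 30 uM final, 37 C for 15 h, ex 450/em 510 nm.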
The depositor's hits bear a star; i = inactive; u = inconclusive; x = no result given; ! = not active in a repeat; [ ] = another dose, or the depositor's remark. Compounds with a hit are over-represented: about 7.8% of the library has one in this group of screens. Unless noted, the call rests on the fitted dose curve; in most records, active means well fitted curve in the direction sought with a large enough effect; inconclusive means small, poorly fitted or top-dose-only effect, or another doubt; inactive means no such curve, though single readings can be large; an effect the other way counts as inactive or inconclusive. Potency means the concentration at half of the fitted maximal effect.

SMILES | PK Bst | TSHR ag | Luciferase inh | HEK293 cAMP cs | 15-hLO inh | Tau filament bind
O=C(O)C1=CC(=C(c2ccc(O)c(C(=O)O)c2)c2ccc(O)c(C(=O)O)c2)C=CC1=O | x | x | 0.0% | 6.5% | 2.51µM* | -4.8%
CCN1C(=O)/C(=C2/Sc3ccc(OC)cc3N2C)SC1=Nc1cccc(O)c1 | >57 | u | 4.6% | -39.8% | -13.7% | 3.16µM*
ICCc1ccccc1 | x | -4.6% | x | -17.7% | 12.6µM* | 2.4%
COc1ccc(N=c2oc3c(OC)cccc3cc2C(=O)NCc2ccco2)c(OC)c1 | >57 | u | 0.2% | u | -9.3% | 1.26µM*
O=C(Nc1ccc(Cl)cc1)Nc1ccc(N2CCOCC2)cc1 | >57 | -0.4% | -1.6% | -4.9% | 12.3% | -15.8%
Cc1onc(-c2ccccc2)c1C(=O)NCC1CCCO1 (stereo not drawn) | >57 | 0.3% | 1.9% | 7.0% | 0.0% | 0.7%
Cc1ccc2cc3cc(C(=O)NCc4ccco4)oc3nc2c1 | >57 | 26.1% | -2.6% | -1.3% | -2.2% | 37.0%
CC(C)c1ccc(OCC(O)CN2CCN(c3ccccc3)CC2)cc1 (stereo not drawn) | >57 | -5.9% | 1.5% | 9.5% | -26.8% | -16.9%
CC(OC(=O)c1cc(=O)[nH]c2ccccc12)c1ccccc1 (stereo not drawn) | >57 | 18.3% | 4.3% | 10.8% | -16.3% | -30.6%
Oc1ccccc1NCC(O)Cn1ccc2ccccc21 (stereo not drawn) | >57 | u | 3.3% | -49.5% | 6.31µM* | 12.6µM*
CC(C)C[C@@H](CC(=O)N[C@@H](CCC(=O)O)CC(=O)O)NC(=O)[C@@H]1CNCC[C@H]1NC(=O)C[C@@H](NC(=O)C[C@H](Cc1ccccc1)NC(=O)[C@@H]1CCCC[C@H]1N)C(C)C | x | 2.5% | x | 7.4% | x | -4.8%
Cc1ccc(C2NC(=O)c3c(sc4c3CCN(C)C4)N2)s1 (stereo not drawn) | x | -4.9% | -15.7% | -5.7% | u | i
CCc1ccc(CNc2ccc(N3CCN(C(C)=O)CC3)cc2)cc1 | >57 | x | -0.5% | -1.3% | 15.8µM* | 12.6µM*
CC(=O)N1CCN(c2ccccc2NC(=O)c2cc(Br)ccc2Cl)CC1 | >57 | u | -3.2% | 31.6µM* | -4.8% | -23.2%
CCCC[C@H]1C[C@@H]1[C@@H]1N(C(C)=O)[C@H](c2cccc(OC)c2)CC12CC2 | x | u | x | 20µM* | x | 7.2%
COCCNC(=O)c1ccccc1-c1nc(-c2ccccc2OC)no1 | >57 | 17.6% | -10.2% | 6.3% | 8.4% | -17.0%
COc1ccc(/C=N/n2c(SC)nnc2-c2ccccc2)c(OC)c1OC | x | u | -0.2% | u | u | 15.9%
Cc1ccc(-c2cc(-c3ccc4c(c3)OCO4)c(C#N)c(N)n2)o1 | >57 | u | -9.6% | u | 10µM* | 12.6µM*
CCCn1c(-c2ccc(F)cc2)nc2c(NCCN(C(C)C)C(C)C)nc(C)nc21 | x | u | x | 12.6µM* | -3.2% | 72.2%
Cc1ccc2c(CC(=O)OCc3csc(C)n3)coc2c1 | >57 | u | -1.1% | u | -12.3% | -1.5%
O=C(N/N=C\c1cccc(O)c1)c1ccncc1 | x | 22.7%[11.4 µM] | -1.5%[11.4 µM] | 7.3%[11.4 µM] | -4.7%[11.4 µM] | -6.7%[11.4 µM]
CCN1CCN(CCCNc2ncnc3nc[nH]c23)CC1 | x | 2.2% | -1.3% | -4.7% | 6.3% | -2.8%
COc1ccc(NC2=Nc3ccccc3CC2)cc1 | >57 | 11.3% | 20µM* | 16.1% | -14.2% | 5.0%
O=[N+]([O-])c1cc(Cc2cc([N+](=O)[O-])c3cccnc3c2O)c(O)c2ncccc12 | x | -2.9%[11.4 µM] | -0.1%[11.4 µM] | -2.4%[11.4 µM] | -0.1%[11.4 µM] | -28.4%[11.4 µM]
Cc1cc(-c2nnco2)c(C)n1-c1ccc(F)cc1 | >11.4 | u | -15.8% | 15.8µM* | 6.7% | -0.6%
O=C(Nc1ccccc1O)c1ccccc1O | x | 22.7% | 20µM* | 24.4% | -14.7% | -4.0%
